# The supplement of paper PMC10338343
# ± gives the standard deviation.
# System: MILI (PIWIL2) piRISC loaded with L1MC piRNA (26 nt)
# Assay: pre-steady-state target cleavage rate (min^-1); guide: L1MC piRNA 5'p-UAACUAAAUACUAUGCAAGCUGUAGG; MIWI and MILI are mouse PIWI proteins and EfPiwi is from a freshwater sponge; tags in brackets are library labels; higher = faster piRNA-guided slicing of the target
# Settings: auxiliary factor: 500 nM mouse GTSF1
# Outline: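 For Cleave-'n-Seq, a transcribed, DNA-blocked target RNA library […] met 1 nM active affinity-purified piRISC with one synthetic guide at 33 °C for 0–8 or 0–960 min in HEPES–potassium acetate buffer, with or without 500 nM GTSF1 partner protein. Uncleaved targets were sequenced and normalised to depth and weakly complementary targets, with three trials pooled and k3 capped at 0.0001 min^-1. A burst-and-steady-state fit supplied the pre-steady-state cleavage rate.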
# 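Note: 1 nM active piRISC with 0.1 nM target library at 33 °C single turnover.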
row,Sequence,pre-steady-state target cleavage rate
1,UCCUGGAUGAGCUUGCAUAGUAUUUAGAUUA,0.165 ± 0.048
2,UCCUGGAUGUCGAACCAUAGAAUUUUGUUA,0.251 ± 0.13
3,UCCUGGAUGAGCUUGCAUAGUAUAAUGAAA,0.00735 ± 0.0041
4,UCCUGGUACAGCUUGCAUAGUAUUGUAGUUA,0.233 ± 0.055
5,UCCUGGAUGUCCUUGCAUUGUAUUUAGAUA,0.0401 ± 0.011
6,UCCUGGAUGUCGAUGCAUAGUAUUUCGUUA,0.0116 ± 0.0056
7,UCCUGGAUGUCCUUGCAUAGUUUUUUGUUA,0.00821 ± 0.0052
8,UCCUGGAUGUCGUUGUCAUAGUAUUUAGUUA,0.00743 ± 0.0049
9,UCCUGGAUCACGUUGCAUAGUAUUUUCAAA,0.0743 ± 0.025
10,UCCUGGAUGAGCUUGCAUAGUAUAAAGUAA,0.0682 ± 0.02
11,UCCUGGAUCUGCUUGCAUAGUAUUUACAAA,0.104 ± 0.022
12,UCCUGGAUGUGCUUGCUUAGAAUUUAGUUA,0.00417 ± 0.0032
13,UCCUGGAUGUCGAUGCAUAGUAUUUACAAA,0.0066 ± 0.0042
14,UCCUGGAUGUGCUUGCAUAGUAUUAGUUA,0.0236 ± 0.0068
15,UCCUGGAACAGCUUGCAUAGUAAAAUCAAA,0.0152 ± 0.008
16,UCCUCCUACAGCUUCCAUAGUUUUUAGUUA,0.0195 ± 0.0081
17,UCCUGGAUGUCGAUGCAUAGUAAUAAGUUA,0.00446 ± 0.0033
18,UCCUGGAUGAGCUUGCAAAGUAUUUAGAUA,0.117 ± 0.022
19,UCCUGGAUGUGCUUGCAUAGUAUUAAGUAA,0.015 ± 0.0059
20,UCCUGGAUGACGAUGCAUAGUAUUUAGAAA,0.139 ± 0.035
21,UCCUGCUACACGAUGCAUAGUAUUUAGAAA,0.183 ± 0.042
22,UCCUCCUAGUCCUUGCAUAGUAUUUACAAA,0.0299 ± 0.0097
23,UCCUGCUACAGCUAGCAUAGUAUUUAGAAA,0.227 ± 0.051
24,UCCUGGUACAGCUUGCAUUAGUAUUUAGUUA,0.017 ± 0.0074
